The record followed here is PubChem BioAssay (Tox21).

The target of assay [1] is Estrogen receptor beta (Homo sapiens) (UniProt Q92731). The assay is described as follows: qHTS assay to identify small molecule agonists of the estrogen receptor beta (ER-beta) signaling pathway (AID 1259377; active means well fitted activation curve with a large enough effect in the signal ratio in the repeat runs, not every such curve was filed as active; the % refers to the signal ratio). Summed up: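 Read-out: beta-lactamase FRET fluorescence. Cell line: ER-beta-UAS-bla HEK293T in 2% charcoal-stripped FBS. Exposure: 16 hr at 37C. Substrate step: 2 h at room temperature.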
A general note: In qHTS, concentration-response curves come from the screen itself.

Assay [2] has the same target. The assay is described as follows: qHTS assay to identify small molecule antagonists of the estrogen receptor beta (ER-beta) signaling pathway (AID 1259378; active means well fitted inhibition curve with a large enough effect in the signal ratio in the repeat runs, not every such curve was filed as active; the % refers to the signal ratio; further: potency means the concentration at half of the fitted maximal effect). Summed up: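 Antagonist mode: compounds added to beta-lactamase reporter HEK293T ER-beta-UAS cells stimulated with E2 (1nM final), 16 hr at 37C. LiveBLAzer B/G FRET substrate, 2 hours room temperature, fluorescence read-out.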

A short description of assay [3]: qHTS assay to identify small molecule agonists of the androgen receptor (AR) signaling pathway in the presence of an antagonist - cell viability counter screen (AID 1259379). Further: nearly all actives have a fitted effect of over 25% in size. Further: potency means the concentration at half of the fitted maximal effect. Summed up:
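MDA-kb2 cells (MMTV-luciferase, AR/GR), 3,000/well, 5 h attachment, then 3.0 µM nilutamide (final) and compounds at 15 concentrations. Viability by CellTiter-Fluor fluorescence after 16 h at 37 °C, 0% CO2, in the reporter wells.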

Assay [4] is described as follows: qHTS assay to identify small molecule agonists of the estrogen receptor beta (ER-beta) signaling pathway - cell viability counter screen (AID 1259380). Further: nearly all actives have a fitted effect of over 30% in size. Further: potency means the concentration at half of the fitted maximal effect. A digest of the protocol: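 ER-beta-UAS-bla HEK293T cells in medium with 2% charcoal-stripped FBS, pre-incubated 6 hr, then treated 16 hr at 37C. Cytotoxicity read in the same wells by CellTiter-Glo luminescence after 30 min at room temperature.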

Assay [5] addresses Androgen receptor (Homo sapiens) (UniProt P10275). Description: qHTS assay to identify small molecule agonists of the androgen receptor (AR) signaling pathway in the presence of an antagonist (AID 1259381; calls by dose curve; further: nearly all actives have a fitted effect of over 15% in size). Summed up: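 MDA-kb2 cells carrying MMTV-luciferase (AR/GR responsive), 3,000 cells/well, co-treated with 3.0 uM nilutamide final. Compounds at 15 concentrations, 16 hr at 37C without CO2. Luciferase luminescence read after 30 min with ONE-Glo.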

Assay [6] is described as follows: qHTS assay to identify small molecule antagonists of the estrogen receptor beta (ER-beta) signaling pathway - cell viability counter screen (AID 1259382). Further: nearly all actives have a fitted effect of over 55% in size. Further: potency means the concentration at half of the fitted maximal effect. Summed up:
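ER-beta-UAS-bla HEK293T cells in 2% charcoal-stripped FBS medium, treated with compound plus 1 nM 17-beta-estradiol for 16 h at 37C. Viability read by CellTiter-Glo luminescence after 30 min at room temperature in the same wells.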

Assay [7] deals with Estrogen receptor (Homo sapiens) (UniProt P03372). The assay is described as follows: qHTS assay to identify small molecule agonists of the estrogen receptor alpha (ER-alpha) signaling pathway in the presence of an antagonist (AID 1259383; calls by dose curve; further: top concentration of the series differs between compounds; nearly all actives have a fitted effect of over 15% in size). A digest of the protocol: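 VM7Luc4E2 cells express endogenous full-length ER-alpha with an ERE-luciferase reporter and were hormone-deprived for 5 days. Compounds at 15 concentrations were added with 10.0nM ICI-182,780 for 22hr at 37C. Luminescence was read with ONE-Glo.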

Assay [8] in a line: qHTS assay to identify small molecule agonists or antagonists of the thyroid stimulating hormone receptor (TSHR) signaling pathway - wild type cell line counter screen (AID 1259384; calls by dose curve). A digest of the protocol: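 Counter screen in untransfected Hek293: compounds (15-point titration, triplicate) plus phosphodiesterase inhibitor Ro20-1724 added after 18 h plating; 30 min RT. Intracellular cAMP via competitive d2/cryptate immunoassay, 1 h incubation.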

The target of assay [9] is Thyrotropin receptor (Homo sapiens) (UniProt P16473). The assay is described as follows: qHTS assay to identify small molecule antagonists of the thyroid stimulating hormone receptor (TSHR) signaling pathway (AID 1259385; calls by dose curve; further: nearly all actives have a fitted effect of over 20% in size; further: potency means the concentration at half of the fitted maximal effect). Summed up: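 Antagonist mode: compound-treated TSHR-expressing HEK293 cells were stimulated with 1.5 ng/mL TSH (final) in presence of Ro20-1724 for 30 min at RT. HTRF cAMP detection after 1 h; each compound tested at 15 concentrations, triplicate.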

Assay [10] in a line: qHTS assay to identify small molecule agonists of the estrogen receptor alpha (ER-alpha) signaling pathway in the presence of an antagonist - cell viability counter screen (AID 1259386).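 Further: cells exposed to compounds for 22 h at 37 °C before the viability read; nearly all actives have a fitted effect of over 30% in size.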 Further: potency means the concentration at half of the fitted maximal effect. A digest of the protocol:
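Cell viability in VM7Luc4E2 cells (endogenous full-length ER-alpha) measured by CellTiter-Fluor fluorescence in the same wells as the luciferase screen. Cells pre-cultured 5 days in charcoal-stripped serum, then treated 22 h with compounds at 15 concentrations plus 10.0nM ICI-182,780.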

Assay [11] concerns the target Progesterone receptor (Homo sapiens) (UniProt P06401). The assay is described as follows: qHTS assay to identify small molecule agonists of the progesterone receptor (PR) signaling pathway (AID 1346784; calls by dose curve; further: nearly all actives have a fitted effect of over 30% in size). Summed up: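 Compounds were tested for PR agonism in HEK 293T cells bearing a beta-lactamase gene under UAS control. Treatment lasted 16 hr at 37C; signal came from fluorescence of a FRET substrate.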

The nature of assay [12]: qHTS assay to identify small molecule antagonists of the progesterone receptor (PR) signaling pathway - cell viability counter screen (AID 1346798). Further: nearly all actives have a fitted effect of over 50% in size. Further: potency means the concentration at half of the fitted maximal effect. Summed up:
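Following a 4 hr attachment, PR-UAS-bla HEK293T cells in charcoal-stripped FBS medium were exposed to compounds with R5020 for 16 hr; CellTiter-Glo was added and luminescence read after 30 min at room temperature.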

Assay [13] in a line: qHTS assay to identify small molecule agonists of the progesterone receptor (PR) signaling pathway - cell viability counter screen (AID 1346799; calls by dose curve; further: nearly all actives have a fitted effect of over 45% in size; further: potency means the concentration at half of the fitted maximal effect). Summed up:
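Here, 3,000 PR-UAS-bla HEK293T cells per well were treated with compounds for 16 hr after a 6 hr preincubation at 37C and 5% CO2; cell viability is the CellTiter-Glo luminescence signal.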

Assay [14] can be described thus: qHTS assay to identify small molecule antagonists of the TGF-beta/Smad signaling pathway - cell viability counter screen (AID 1346824). Further: nearly all actives have a fitted effect of over 50% in size. Further: potency means the concentration at half of the fitted maximal effect. Summed up: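 Cytotoxicity counter-screen run in the same wells as the beta-lactamase Smad reporter read: CellTiter-Glo luminescence after 30 min at room temperature. HEK 293T SBE-bla cells had 5 hr compound exposure at 37 C with TGF-beta1 (0.25 ng/mL stock).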

The nature of assay [15]: qHTS assay to identify small molecule agonists of the TGF-beta/Smad signaling pathway - cell viability counter screen (AID 1346829). Further: nearly all actives have a fitted effect of over 45% in size. Further: potency means the concentration at half of the fitted maximal effect. A digest of the protocol:
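Tox21 qHTS format: SBE-bla HEK 293T cells treated with DMSO-dissolved compounds for 5 hr; CellTiter-Glo luminescence after 30 min at room temperature.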

The nature of assay [16]: qHTS assay to identify small molecule agonists of the TGF-beta/Smad signaling pathway (AID 1346859; active means well fitted activation curve with a large enough effect in the signal ratio in the repeat runs, not every such curve was filed as active; the % refers to the signal ratio; further: series mostly up to about 77 µM). A digest of the protocol: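 Each well held 4,000 SBE-bla HEK 293T cells incubated overnight before compound addition; 5 hr later the cleavable FRET substrate went on for 2 hr at room temperature, and fluorescence was read at two emissions.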
Assay [17] has as its target Thyrotropin-releasing hormone receptor (Homo sapiens) (UniProt P34981). Description: qHTS assay to identify small molecule antagonists of the thyrotropin-releasing hormone receptor (TRHR) signaling pathway (AID 1346877; active means well fitted inhibition curve with a large enough effect in the repeat runs, not every such curve was filed as active; further: series mostly up to about 51 µM). A digest of the protocol:
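TRHR-expressing HEK293 cells loaded with calcium dye for 2 h at 37 C; compounds pre-incubated 5 min at room temperature before TRH challenge at 1 nM final. Intracellular calcium fluorescence read kinetically for 3 min; 15 concentrations in triplicate.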

Assay [18] has the same target. The assay is described as follows: qHTS assay to identify small molecule agonists of the thyrotropin-releasing hormone receptor (TRHR) signaling pathway (AID 1346891; calls by dose curve; further: potency means the concentration at half of the fitted maximal effect; on activation: series mostly up to about 58 µM). Summed up:
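Screening of agonists relied on calcium signalling in HEK293 cells expressing human TRHR: dye loading 2 h at 37 °C preceded compound addition and a 3-min fluorescence time course.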

Assay [19] is described as follows: Human pregnane X receptor (PXR) small molecule agonists, qHTS cell viability counter screen (AID 1346977). Further: nearly all actives have a fitted effect of over 50% in size. Further: potency means the concentration at half of the fitted maximal effect. Summed up: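 Tox21 qHTS format; PXR-Luc HepG2, 2,000/well, charcoal-stripped FBS 5%. Cpd exposure 24hr. Read: CellTiter-Fluor fluorescence, multiplexed with luciferase.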
In assay [20] the target is Progesterone receptor (Homo sapiens) (UniProt P06401). Description: qHTS assay to identify small molecule antagonists of the progesterone receptor (PR) signaling pathway (AID 1346795; active means well fitted inhibition curve with a large enough effect in the signal ratio in the repeat runs, not every such curve was filed as active; the % refers to the signal ratio; further: potency means the concentration at half of the fitted maximal effect). Summed up: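 In HEK293T cells bearing the PR-UAS-bla reporter, compound effects on promegestone-driven (1 nM) beta-lactamase expression are assessed after 16 hr using a fluorescent FRET substrate incubated 2 hr at room temperature.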

Values joined by “and” are separate entries in the source; they are usually repeats but may differ in a detail not shown here. Equal values may be shown once. Unmarked numbers belong to inactive results. Records with an inconclusive call do not appear. Active and inactive are the calls of the source. Unless noted, the call rests on the fitted dose curve; in most records, active means well fitted curve in the direction sought with a large enough effect in the repeat runs; inconclusive means weak or mixed curves; inactive means no such curve, though single readings can be large; an effect the other way counts as inactive or inconclusive.

Chain of Androgen receptor (Homo sapiens) (P10275 whole entry, looked up): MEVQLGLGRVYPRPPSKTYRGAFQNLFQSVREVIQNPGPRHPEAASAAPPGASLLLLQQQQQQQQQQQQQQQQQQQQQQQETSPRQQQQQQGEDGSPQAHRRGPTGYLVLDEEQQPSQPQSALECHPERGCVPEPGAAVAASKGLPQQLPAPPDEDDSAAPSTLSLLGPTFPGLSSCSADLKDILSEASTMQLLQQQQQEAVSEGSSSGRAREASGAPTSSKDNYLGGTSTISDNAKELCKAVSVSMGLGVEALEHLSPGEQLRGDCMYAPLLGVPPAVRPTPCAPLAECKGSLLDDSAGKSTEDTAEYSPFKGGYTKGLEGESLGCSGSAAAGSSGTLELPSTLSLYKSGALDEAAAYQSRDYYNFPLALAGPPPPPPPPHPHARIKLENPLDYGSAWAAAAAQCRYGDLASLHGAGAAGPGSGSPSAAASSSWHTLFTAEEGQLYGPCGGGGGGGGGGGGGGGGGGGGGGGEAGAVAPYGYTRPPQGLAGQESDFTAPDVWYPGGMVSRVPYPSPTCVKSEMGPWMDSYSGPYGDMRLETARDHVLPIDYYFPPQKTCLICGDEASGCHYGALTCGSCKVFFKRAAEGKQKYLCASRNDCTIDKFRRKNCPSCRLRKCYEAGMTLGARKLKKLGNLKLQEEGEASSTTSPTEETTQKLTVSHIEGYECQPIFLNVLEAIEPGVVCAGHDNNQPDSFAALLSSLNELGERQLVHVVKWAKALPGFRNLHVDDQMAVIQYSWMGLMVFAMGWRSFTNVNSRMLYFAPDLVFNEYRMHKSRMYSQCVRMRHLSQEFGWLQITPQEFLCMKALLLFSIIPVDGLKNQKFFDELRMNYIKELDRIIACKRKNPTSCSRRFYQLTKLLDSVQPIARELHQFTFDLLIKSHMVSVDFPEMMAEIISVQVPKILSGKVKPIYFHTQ
Chain of Progesterone receptor (Homo sapiens) (P06401 whole entry, looked up): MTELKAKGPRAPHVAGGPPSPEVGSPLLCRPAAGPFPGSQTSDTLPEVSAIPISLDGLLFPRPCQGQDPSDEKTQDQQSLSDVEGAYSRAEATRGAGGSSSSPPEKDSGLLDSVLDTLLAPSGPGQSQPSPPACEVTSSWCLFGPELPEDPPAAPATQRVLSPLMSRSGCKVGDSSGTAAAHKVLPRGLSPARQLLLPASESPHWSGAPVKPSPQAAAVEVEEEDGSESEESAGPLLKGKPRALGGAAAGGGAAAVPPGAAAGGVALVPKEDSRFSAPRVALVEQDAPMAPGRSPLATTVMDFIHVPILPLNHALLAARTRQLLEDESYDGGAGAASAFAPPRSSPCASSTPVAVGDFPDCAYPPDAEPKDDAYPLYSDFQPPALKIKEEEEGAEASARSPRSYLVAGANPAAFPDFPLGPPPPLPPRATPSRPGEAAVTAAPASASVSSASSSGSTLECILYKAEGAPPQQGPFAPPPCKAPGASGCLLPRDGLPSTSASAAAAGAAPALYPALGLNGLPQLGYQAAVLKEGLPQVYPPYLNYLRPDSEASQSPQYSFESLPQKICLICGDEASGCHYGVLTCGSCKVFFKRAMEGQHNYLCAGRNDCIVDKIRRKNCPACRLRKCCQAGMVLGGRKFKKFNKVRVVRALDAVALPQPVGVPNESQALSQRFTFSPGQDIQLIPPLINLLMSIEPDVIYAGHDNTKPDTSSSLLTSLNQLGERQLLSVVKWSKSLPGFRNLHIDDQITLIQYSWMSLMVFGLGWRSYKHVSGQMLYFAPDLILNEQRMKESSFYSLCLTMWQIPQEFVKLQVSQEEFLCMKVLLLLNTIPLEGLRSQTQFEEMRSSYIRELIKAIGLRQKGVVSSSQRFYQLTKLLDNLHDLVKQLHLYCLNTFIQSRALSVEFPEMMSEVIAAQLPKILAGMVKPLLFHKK
Chain of Estrogen receptor (Homo sapiens) (P03372 whole entry, looked up): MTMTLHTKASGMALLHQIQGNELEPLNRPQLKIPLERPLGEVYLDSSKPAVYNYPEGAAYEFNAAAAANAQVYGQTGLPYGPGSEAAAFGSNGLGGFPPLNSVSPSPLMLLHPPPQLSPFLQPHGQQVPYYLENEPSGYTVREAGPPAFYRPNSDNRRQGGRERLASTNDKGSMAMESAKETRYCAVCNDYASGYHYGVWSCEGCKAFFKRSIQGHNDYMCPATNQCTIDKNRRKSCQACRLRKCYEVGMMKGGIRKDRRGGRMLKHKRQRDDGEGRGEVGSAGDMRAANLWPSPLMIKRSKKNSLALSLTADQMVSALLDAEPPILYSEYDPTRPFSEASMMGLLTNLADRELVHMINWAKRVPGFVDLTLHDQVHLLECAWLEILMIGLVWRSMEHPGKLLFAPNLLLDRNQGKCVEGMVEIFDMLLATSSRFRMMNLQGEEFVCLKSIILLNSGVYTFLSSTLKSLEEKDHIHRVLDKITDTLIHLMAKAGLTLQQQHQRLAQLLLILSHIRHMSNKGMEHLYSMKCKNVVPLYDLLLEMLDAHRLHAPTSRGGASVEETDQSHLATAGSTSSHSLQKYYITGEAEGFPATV
Chain of Thyrotropin receptor (Homo sapiens) (P16473 whole entry, looked up): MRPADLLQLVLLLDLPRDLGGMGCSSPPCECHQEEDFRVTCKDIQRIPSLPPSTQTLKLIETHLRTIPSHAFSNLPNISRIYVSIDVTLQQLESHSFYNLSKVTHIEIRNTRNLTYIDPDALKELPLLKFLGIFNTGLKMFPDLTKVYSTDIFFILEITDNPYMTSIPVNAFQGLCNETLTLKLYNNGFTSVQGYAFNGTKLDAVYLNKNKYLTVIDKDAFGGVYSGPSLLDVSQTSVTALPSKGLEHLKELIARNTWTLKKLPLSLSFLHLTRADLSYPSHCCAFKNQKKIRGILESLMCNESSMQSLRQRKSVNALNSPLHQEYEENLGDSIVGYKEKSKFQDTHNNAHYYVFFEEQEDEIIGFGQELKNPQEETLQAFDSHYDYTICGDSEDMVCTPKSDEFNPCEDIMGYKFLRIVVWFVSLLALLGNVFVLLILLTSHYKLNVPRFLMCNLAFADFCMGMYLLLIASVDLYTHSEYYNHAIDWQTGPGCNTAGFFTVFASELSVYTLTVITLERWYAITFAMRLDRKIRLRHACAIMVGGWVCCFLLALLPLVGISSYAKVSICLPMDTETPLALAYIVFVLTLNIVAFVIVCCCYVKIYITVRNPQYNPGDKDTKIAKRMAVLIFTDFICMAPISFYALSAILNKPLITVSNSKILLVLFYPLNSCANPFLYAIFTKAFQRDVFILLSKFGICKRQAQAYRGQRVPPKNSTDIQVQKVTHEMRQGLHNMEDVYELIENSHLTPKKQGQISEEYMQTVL
Chain of Thyrotropin-releasing hormone receptor (Homo sapiens) (P34981 whole entry, looked up): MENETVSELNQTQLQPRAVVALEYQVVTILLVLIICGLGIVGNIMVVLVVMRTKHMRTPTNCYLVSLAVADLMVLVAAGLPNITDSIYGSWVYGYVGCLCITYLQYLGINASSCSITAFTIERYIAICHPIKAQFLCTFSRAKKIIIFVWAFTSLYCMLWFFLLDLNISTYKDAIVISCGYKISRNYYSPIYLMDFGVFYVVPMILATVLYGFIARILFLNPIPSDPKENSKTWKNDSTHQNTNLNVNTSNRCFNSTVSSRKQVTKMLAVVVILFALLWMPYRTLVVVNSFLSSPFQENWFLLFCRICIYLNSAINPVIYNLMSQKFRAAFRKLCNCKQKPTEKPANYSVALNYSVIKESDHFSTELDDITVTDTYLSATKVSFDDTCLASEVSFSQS
Chain of Estrogen receptor beta (Homo sapiens) (Q92731 whole entry, looked up): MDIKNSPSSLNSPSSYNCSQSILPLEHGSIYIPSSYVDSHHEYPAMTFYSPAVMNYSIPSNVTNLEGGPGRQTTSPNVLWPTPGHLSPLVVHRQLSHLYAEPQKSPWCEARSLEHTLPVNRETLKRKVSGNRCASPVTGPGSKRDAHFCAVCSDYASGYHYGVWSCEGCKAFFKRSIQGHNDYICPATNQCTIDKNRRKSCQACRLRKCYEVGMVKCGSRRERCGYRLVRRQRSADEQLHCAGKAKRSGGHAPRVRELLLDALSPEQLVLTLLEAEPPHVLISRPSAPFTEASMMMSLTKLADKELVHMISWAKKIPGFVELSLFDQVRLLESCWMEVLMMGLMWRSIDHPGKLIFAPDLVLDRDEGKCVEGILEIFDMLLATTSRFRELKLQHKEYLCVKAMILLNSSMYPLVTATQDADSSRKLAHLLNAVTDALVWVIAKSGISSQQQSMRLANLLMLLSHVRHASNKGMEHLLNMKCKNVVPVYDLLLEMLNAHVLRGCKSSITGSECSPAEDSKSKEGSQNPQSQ

For `O=CC1CC1`, the Potency result in assay [1], in [2], in assay [3], in assay [4], in assay [5] and in [6] was “inactive” in each case. The Potency result in assay [7], in assay [9], in assay [10], in assay [12], in assay [13] and in assay [14] was “inactive” each time. Also, the Potency entry in [15], in assay [16], in [17], in assay [18] and in [19] was “inactive” in each case. Further, the outcome in assay [8] and in [11] was inactive.

`CCCCOCC`: the Potency result in assay [1], in [2], in assay [3], in assay [4], in [5] and in assay [6] was “inactive” in each case. The Potency result in [9], in assay [20], in assay [12], in [13], in assay [14] and in [15] was “inactive” each time. Further, the Potency entry in [16] and in assay [19] was “inactive” throughout. The compound was classed as inactive in [8] and in assay [11].

For the compound `CCN(CC)CCOC(=O)C1(C2CCCCC2)CCCCC1`, the Potency result in assay [1], in assay [2], in assay [3], in assay [5], in [7] and in assay [20] was “inactive” each time. The Potency entry in assay [16], in assay [17] and in [18] was “inactive” throughout. The values for the Potency in assay [4] and in [9] were 26.6 µM (active) and 29.8 µM (active), respectively. For the same compound, in [8], the call was inactive.

`CC(=O)O[C@@H]1C[C@@H]2CC[C@@]1(C)C2(C)C`: the Potency entry in assay [1], in assay [2], in [3], in assay [4], in assay [5] and in [6] was “inactive” throughout. The Potency result in [9], in assay [10], in assay [12], in assay [13], in assay [14] and in [15] was “inactive” throughout. The Potency result in assay [16], in [17], in [18] and in assay [19] was “inactive” in each case. Moreover, the call in assay [8] was inactive.

Turning to `CC1=CP(=O)(c2ccccc2)CC1` (stereo unspecified), the Potency entry in assay [1], in [2], in [3], in assay [4], in [5] and in assay [6] was “inactive” throughout. The Potency entry in [9], in assay [10], in assay [20], in [12], in [13] and in assay [14] was “inactive” throughout. Besides, the Potency entry in [15], in assay [16], in assay [17], in assay [18] and in [19] was “inactive” each time. Moreover, the outcome in [8] was inactive.

For `C#CC(O)CCC` (stereo unspecified), the Potency result in assay [1], in assay [2], in assay [3], in [4], in [6] and in assay [7] was “inactive” in each case. In addition, the Potency entry in [9], in [10], in [20], in assay [12], in assay [13] and in assay [14] was “inactive” each time. Further, the Potency entry in [15], in [16], in [18] and in assay [19] was “inactive” throughout. Moreover, the compound was called inactive in assay [8] and in assay [11].

On to `CCN=c1cc2oc3cc(NCC)c(C)cc3c(-c3ccccc3C(=O)OCC)c-2cc1C`, for which the Potency entry in [1], in assay [5] and in [7] was “inactive” each time. Besides, the Potency was 0.272 µM (active) in assay [2]; 272 nM (active) and 306 nM (active) in assay [3]; 54.3 µM (active) and 24.3 µM (active) in assay [4]; 54.3 µM (active) and 34.4 µM (active) in assay [6]; 9.65 µM (active) and 9.69 µM (active) in assay [10]; 48.4 µM (active) and 54.5 µM (active) in assay [20]. The Potency in [12] was 61.1 µM (active); in assay [13], 48.4 µM (active); in assay [14], 48.8 µM (active) and 49 µM (active); in assay [15] it was 48.8 µM (active) and 49 µM (active); in assay [18], 6.89 µM (active) and 5.49 µM (active); in [19], 2.51 µM (active) and 1.54 µM (active). In addition, the outcome in assay [11] was inactive.
